From PubChem BioAssay
Wnt bcat act – Wnt/beta-catenin pathway activators, primary screen, cell-based, plate reader, single point. Wnt/beta-catenin reporter cell assay, activator. activation, % at 9.35 µM. 1.2% of 300,000 active. AID 743398, 2014; in the data active = activation above about 30%, passing the limit was not always enough; inconclusive = no clear call, values can overlap the other calls
SMARCA2 act – SMARCA2 (BRM) function activators, primary screen, cell-based, luminescence, high throughput. activation, % at 9.1 µM. 1% of 370,000 active. MG213 cells, MMTV-luciferase reporter, dexamethasone, overnight; in the data active = activation above about 7.8%
esBAF inh – Bmi1 luciferase reporter increase in mESCs, primary screen, esBAF inhibitor project, mouse ES cells, Bmi1 luciferase knock-in, single point. 24 h; 100% = twice the neutral-well signal. reporter increase, % at 12.5 µM. 2% of 350,000 active. AID 602393, 2012; in the data active = activation above about 40%; inconclusive = no clear call, values can overlap the other calls;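 note: a rise in the Bmi1 reporter signal indicates esBAF inhibition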
FGF22 binding – binders of human FGF22 protein, primary screen, FGF22 synaptogenesis inhibitor project, biophysical, thermal shift, single point. recombinant FGF22 thermal shift, SYPRO orange fluorescence; percent of sucrose octasulfate shift, DMSO zero. activity (Tm shift, normalised), % at 9.99 µM. 1.5% of 340,000 active;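 active = mean Tm shift, scaled 0 neutral to 100 positive control, at about 1.3% or above, every replicate too, limit read from the data; inconclusive = no clear call, values can overlap the other calls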
AF4-AF9 inh – inhibitors of AF4 peptide binding to AF9, primary screen, biochemical, AlphaScreen, biotin-AF4 peptide, FLAG-AF9, single point. Protein AF-9 (Homo sapiens), P42568. inhibition, % at 10 µM. 0.47% of 350,000 active;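 active = every replicate reaching a set inhibition limit, whatever the replicate mean, cut at about 25% in these data; inconclusive = mean inhibition reaches that limit but some replicates miss it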
Target sequence (P42568 whole entry, looked up): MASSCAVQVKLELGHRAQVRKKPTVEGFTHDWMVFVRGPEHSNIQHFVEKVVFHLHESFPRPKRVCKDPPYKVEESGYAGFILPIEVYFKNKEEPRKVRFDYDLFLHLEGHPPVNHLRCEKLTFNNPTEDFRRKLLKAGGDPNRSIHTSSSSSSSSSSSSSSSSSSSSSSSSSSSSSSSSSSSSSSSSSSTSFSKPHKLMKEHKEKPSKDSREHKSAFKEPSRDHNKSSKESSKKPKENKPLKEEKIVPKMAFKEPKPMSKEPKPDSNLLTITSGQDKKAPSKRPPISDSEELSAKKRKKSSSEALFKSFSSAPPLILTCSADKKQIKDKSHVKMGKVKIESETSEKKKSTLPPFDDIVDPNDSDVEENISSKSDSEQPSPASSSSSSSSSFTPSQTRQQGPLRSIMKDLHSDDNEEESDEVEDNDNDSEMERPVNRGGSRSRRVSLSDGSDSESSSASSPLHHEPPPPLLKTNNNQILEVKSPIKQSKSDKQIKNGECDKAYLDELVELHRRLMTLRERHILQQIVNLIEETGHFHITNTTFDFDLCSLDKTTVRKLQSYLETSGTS
MITF act – activators of MITF-driven TRPM1 promoter reporter, primary screen, cell-based, SK-MEL-5, luciferase, single point. activation, % at 12.5 µM. 0.75% of 300,000 active. SK-MEL-5 TRPM1-promoter luciferase, 24 h; % of positive control, neutral wells = 0;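 active = mean activation of at least 80% with every replicate also reaching 80%; inconclusive = mean reaches 80% but some replicate falls short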
SMARCA2 act conf – SMARCA2 (BRM) function activators, confirmation, cell-based, luminescence, triplicate | shares compounds with SMARCA2 act | MG213 cells, MMTV-luciferase with dexamethasone, overnight; MG213 cells expressing E1A, Rb sequestered; DMSO wells 0%, reference activator 100% | activation, % at 9.1 µM | 30% of 3,500 active | AID 652260, 2013;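 active = activation above its plate's cutoff, the mean activation of tested wells plus 3 SD, cut at about 7.9% in these data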
VP16 Luc act – GAL4-VP16 luciferase reporter activation, counter-screen for SMARCA2 (BRM) activator project, cell-based, pG5luc, luminescence, high throughput; shares compounds with SMARCA2 act; HEK293 GAL4-VP16 pG5luc reporter; scaled: DMSO wells 0%, SAHA wells 100%; activation, % at 9.1 µM; 41% of 3,500 active; AID 686939, 2013;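 active = activation above the solvent-only control well mean plus 3 SD, averaged across control plates, cut at about 5.2% in these data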
Numbers stand for hits. Compounds with a hit are over-represented: about 4.3% of the library has one in this group of screens.

What do the screens show for `COCC(=O)N1CC2(C1)[C@@H](c1ccc(-c3ccc(F)cc3)cc1)[C@@H](CO)N2C(=O)C1CC1`?
FGF22 binding: inactive; AF4-AF9 inh: inactive

What do the screens show for `C[C@H](CO)N1C[C@H](C)[C@@H](CN(C)C(=O)Nc2ccccc2)Oc2ccc(NS(=O)(=O)c3ccc(F)cc3)cc2CC1=O`?
esBAF inh: inactive; FGF22 binding: inactive; AF4-AF9 inh: inactive

Results for c1ccc2c(c1)nnn2-c1ncnc2sccc12 ?
Wnt bcat act: inactive; SMARCA2 act: 11.6; esBAF inh: inactive; FGF22 binding: inactive; AF4-AF9 inh: inactive; MITF act: inactive; SMARCA2 act conf: 9.9; VP16 Luc act: inactive

Results for C[C@H](CO)N1C[C@H](C)[C@H](CN(C)Cc2ccc(Cl)c(Cl)c2)Oc2ccc(N(C)C)cc2CC1=O ?
esBAF inh: inactive; FGF22 binding: inactive; AF4-AF9 inh: inactive

Results for CC(=O)Nc1ccc2c(c1)ncn2-c1ccccc1 ?
Wnt bcat act: inactive; SMARCA2 act: 12; esBAF inh: inactive; FGF22 binding: inactive; AF4-AF9 inh: inactive; SMARCA2 act conf: 16; VP16 Luc act: 7.3

What do the screens show for `COc1cccc(-c2noc(-c3cccs3)n2)c1`?
Wnt bcat act: inactive; SMARCA2 act: 9.5; esBAF inh: inactive; SMARCA2 act conf: 8.0; VP16 Luc act: 13.4

What do the screens show for `CC(C)c1ccc(/C=C2\SC(N3CCCC3)=NC2=O)cc1`?
Wnt bcat act: 41.4; SMARCA2 act: 8.3; MITF act: inactive; SMARCA2 act conf: inactive; VP16 Luc act: inactive

Results for Cc1noc(C)c1NC(=O)N(C)C[C@@H]1Oc2ccc(NC(=O)Nc3ccc(F)cc3)cc2C(=O)N([C@@H](C)CO)C[C@@H]1C ?
esBAF inh: inactive; FGF22 binding: inactive; AF4-AF9 inh: inactive

What do the screens show for `CC(C)N(C[C@H]1N[C@H](CO)[C@@H]1c1ccc(C2=CCCC2)cc1)C(=O)CN(C)C`?
AF4-AF9 inh: inactive

What do the screens show for `Cc1ccc(C)c(-c2csc(Nc3ncccn3)n2)c1`?
Wnt bcat act: inactive; SMARCA2 act: inactive; esBAF inh: inactive; FGF22 binding: inactive; AF4-AF9 inh: inactive; MITF act: inactive

Results for O=c1c2[nH]c3cccc(Cl)c3c2ncn1CC1CCCO1 (stereo not drawn) ?
Wnt bcat act: inactive; SMARCA2 act: 8.2; FGF22 binding: inactive; AF4-AF9 inh: inactive; MITF act: inactive; SMARCA2 act conf: inactive; VP16 Luc act: inactive

Results for CC(=O)Nc1ccc(-c2ccccc2)s1 ?
SMARCA2 act: inactive; esBAF inh: inactive; MITF act: inactive

Results for N#CC(=C1CCCC1)c1nc(-c2ccccc2O)cs1 ?
MITF act: inactive

Results for CCCNC(=O)C[C@H]1C[C@@H]2c3cc(NS(=O)(=O)c4cccc(OC)c4)ccc3O[C@@H]2[C@H](CO)O1 ?
esBAF inh: inactive; FGF22 binding: inactive; AF4-AF9 inh: inactive

How did CC(=O)Nc1ccc(C(=O)OCC(=O)N2CCCC2=O)cc1 do in these assays?
Wnt bcat act: inactive; SMARCA2 act: 8.9; esBAF inh: inactive; FGF22 binding: inactive; AF4-AF9 inh: inactive; MITF act: inactive; SMARCA2 act conf: inactive; VP16 Luc act: inactive

How did COCC(=O)N1[C@H](CO)[C@@H](c2ccccc2-c2cccc(F)c2)[C@@H]1C#N do in these assays?
FGF22 binding: inactive; AF4-AF9 inh: inactive

How did Cc1cc2c(cc1C)NC1=C(N2)OC(c2cccc(O)c2)C1=O (stereo not drawn) do in these assays?
Wnt bcat act: inactive; SMARCA2 act: inactive; FGF22 binding: inactive; AF4-AF9 inh: inactive; MITF act: inactive

How did O=C(Cn1c(=O)c2sccc2n(Cc2ccc([N+](=O)[O-])cc2)c1=O)NCCc1ccccc1 do in these assays?
Wnt bcat act: inactive; SMARCA2 act: 10; MITF act: inactive; SMARCA2 act conf: inactive; VP16 Luc act: inactive

What do the screens show for `COc1ccc(N2CCN(CCNS(=O)(=O)c3ccccc3[N+](=O)[O-])CC2)cc1`?
SMARCA2 act: inactive

Results for O=C(OCc1cc(=O)oc2cc(O)ccc12)c1cc(S(=O)(=O)N2CCOCC2)ccc1F ?
Wnt bcat act: inactive; SMARCA2 act: 8.4; esBAF inh: inactive; FGF22 binding: inactive; AF4-AF9 inh: inactive; MITF act: inactive; SMARCA2 act conf: 12; VP16 Luc act: inactive

What do the screens show for `CC(=NO)c1ccc2c(c1)Cc1cc([N+](=O)[O-])ccc1-2`?
Wnt bcat act: inactive; SMARCA2 act: 11.6; FGF22 binding: inactive; AF4-AF9 inh: inactive; MITF act: inactive; SMARCA2 act conf: inactive; VP16 Luc act: inactive

How did O=C(Nc1cc(-c2ccccc2)[nH]n1)c1ccccc1F do in these assays?
Wnt bcat act: inactive; SMARCA2 act: 9.3; FGF22 binding: inactive; AF4-AF9 inh: inactive; SMARCA2 act conf: inactive; VP16 Luc act: 10

What do the screens show for `Cc1ccnc(NC(=S)NC(=O)/C=C/c2ccco2)c1`?
SMARCA2 act: 8.0; MITF act: inactive; SMARCA2 act conf: 11.3; VP16 Luc act: 8.9

How did O=C(NCC[C@H]1CC[C@@H](NC(=O)Nc2cc(F)ccc2F)[C@H](CO)O1)Nc1ccc(F)cc1 do in these assays?
esBAF inh: inactive; FGF22 binding: inactive; AF4-AF9 inh: inactive

Results for N#Cc1ccccc1NCCCN1CCC(C(O)(c2ccccc2)c2ccccc2)CC1 ?
SMARCA2 act: inactive

What do the screens show for `c1ccc2c(c1)COc1c3cc4c(cc3nn1-2)OCO4`?
Wnt bcat act: inactive; SMARCA2 act: 9.5; esBAF inh: inactive; FGF22 binding: inactive; AF4-AF9 inh: inactive; SMARCA2 act conf: 15; VP16 Luc act: 11
